Compounds with a hit are over-represented: about 2.5% of the library has one in this group of screens.
APEX1 inh: qHTS Assay for Inhibitors of the Human Apurinic/apyrimidinic Endonuclease 1 (APE1); DNA repair nuclease/redox regulator APEX1 (Homo sapiens), P27695; recombinant APE1, TAMRA/BHQ-2 abasic DNA cleavage fluorescence; Potency, µM (doses to about 65.8 µM), without a hit: at the highest dose activity change, negative = inhibition, actives largely listed as inhibitors; 350,000 compounds, 0.35% hits; AID 2517, 2012;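 further: plate controls were vehicle for no effect and reference inhibitor for full effect; nearly all actives have a fitted effect of over 55% in size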
Target sequence (P27695 whole entry, looked up): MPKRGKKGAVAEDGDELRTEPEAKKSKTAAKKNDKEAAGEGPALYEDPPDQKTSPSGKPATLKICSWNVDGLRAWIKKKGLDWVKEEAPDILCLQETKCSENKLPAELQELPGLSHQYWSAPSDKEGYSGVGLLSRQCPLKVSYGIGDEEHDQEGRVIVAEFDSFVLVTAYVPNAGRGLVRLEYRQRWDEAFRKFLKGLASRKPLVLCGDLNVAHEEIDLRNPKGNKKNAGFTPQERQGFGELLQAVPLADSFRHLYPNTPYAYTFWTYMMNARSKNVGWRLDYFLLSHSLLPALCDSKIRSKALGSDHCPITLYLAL
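Compound pre-exposure to 0.75 nM APE1, 15 min at ambient temperature. Reaction initiated with 50 nM TAMRA/BHQ-2 THF substrate, read immediately in kinetic mode, 525 nm excitation, 598 nm emission.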
POLB inh: qHTS Assay for Inhibitors of DNA Polymerase Beta | 340,000 compounds, 1.3% hits | P06746 | AID 485314, 2010 | Pol beta primer extension/strand displacement, fluorescence kinetic | Potency, µM (highest dose often 114 µM), for the others: top-dose activity change, negative = inhibition, usual class: inhibitors; further: on the % scale 0 is the no-effect control and ±100 the full control effect
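Homogeneous kinetic assay of primer extension and strand displacement by 10 nM Pol beta, preincubated 15 min at room temperature with compound before 50 nM substrate (final) was added. Read at 0 and 10 min; four-parameter Hill fit.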
Pol iota inh: qHTS for Inhibitors of Polymerase Iota; Pol iota fluorescent replication assay, 10 min; Potency, µM (series often up to 115 µM), for the others: at the highest dose activity, negative = inhibition, hits mostly inhibitors; 390,000 compounds, 1% hits
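Fluorescent replication assay read twice, at 0 min and 10 min after adding 50 nM (final) substrate. Enzyme (10 nM) and compounds were first incubated 15 min at room temperature; enzyme-free buffer wells were negative controls.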
Pol kappa inh: qHTS for Inhibitors of Polymerase Kappa; DNA polymerase kappa (Homo sapiens), Q9UBT6; purified Pol kappa, fluorescent DNA synthesis assay, 10 min; Potency, µM (titrated, usually from 107 µM), for inactives: top-dose activity, negative = inhibition, most hits filed as inhibitors; 400,000 compounds, 0.53% hits; AID 588579, 2011; further: on the % scale 0 is the no-effect control and ±100 the full control effect
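Enzyme at 10 nM met test compounds for 15 min at room temperature. Substrate addition (50 nM final) began the reaction, which was monitored by fluorescence at 0 and 10 min.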
Pol eta inh: qHTS for Inhibitors of Polymerase Eta | 390,000 compounds, 1.2% hits | DNA polymerase eta (Homo sapiens), Q9Y253 | recombinant Pol eta, fluorescent DNA replication assay | Potency, µM (series often up to 114 µM), without a hit: top-dose activity change, negative = inhibition, actives largely listed as inhibitors; further: on the % scale 0 is the no-effect control and ±100 the full control effect
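Pol eta (10 nM) was preincubated with compounds for 15 min at room temperature, after which fluorescent replication substrate (50 nM final) was added to start the reaction. Fluorescence was read kinetically at 0 and 10 min.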
L3MBTL1 block: qHTS Assay for the Inhibitors of L3MBTL1; AlphaScreen L3MBTL1–H3K9me1 peptide binding; Potency, µM (titrated, usually from 57.1 µM), for the others: at the highest dose activity, negative = inhibition, most hits filed as inhibitors; 230,000 compounds, 0.66% hits; AID 485360, 2010; further: on the % scale 0 is the no-effect control and ±100 the full control effect; nearly all actives have a fitted effect of over 60% in size
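AlphaScreen proximity signal between nickel-chelate acceptor and streptavidin donor beads (final 10 ug/mL) reports binding of 50 nM L3MBTL1 to 75 nM biotin-H3 K9me1 peptide; complex incubated with compounds 30 min at room temperature; cefsulodin titration as control.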
The depositor's hits bear a star; ? = inconclusive; . = no result given; [ ] = remark or other dose. The call rests on the fitted dose curve; in most records, active means well fitted curve in the direction sought with a large enough effect; inconclusive means small, poorly fitted or top-dose-only effect, or another doubt; inactive means no such curve, though single readings can be large; an effect the other way counts as inactive or inconclusive. Potency means the concentration at half of the fitted maximal effect.

SMILES	APEX1 inh	POLB inh	Pol iota inh	Pol kappa inh	Pol eta inh	L3MBTL1 block
COC(=O)c1ccccc1S(=O)(=O)N1CCc2nc(-c3ccc(OC)cc3C)c3c(c2C1)CO[C@@H](c1ccccc1)C3	1.3%[12.4 µM]	.	.	.	.	.
Cc1ccc(NC2=CC(=O)C(=O)c3ccccc32)c(C)c1	-11.7%	.	43.6%	0.7%	-31.1%	-0.7%
N/C(=N\OS(=O)(=O)c1ccccc1)c1cccnc1	0.6%	26.8%	-1.1%	-7.1%	-10.1%	10.3%
CC12C(=O)N(c3nccs3)C(=O)C1C1C=CC2C1 (configuration not stated)	10µM*	31.6µM*	89.1µM*	-27.5%	28.2µM*	?
C#CCOCCOCCOCCNc1nc(N2CCN(C(=O)[C@H](Cc3ccc(O)cc3)n3cc([C@@H](N)C(C)CC)nn3)CC2)nc(N2CCN(C(=O)[C@H](Cc3cc4ccccc4[nH]3)n3cc([C@@H](N)CC(C)C)nn3)CC2)n1 (some centres not stated)	20.8%	28.2µM*	79.4µM*	2.7%	-9.5%	-19.7%
O=C1c2ccccc2C(=O)N1CCc1csc(NNc2nc(CCN3C(=O)c4ccccc4C3=O)cs2)n1	?	25.1µM*	?	89.1µM*	?	.
O=C(O)CCc1ccc(-c2cccs2)n1-c1ccc(C(=O)O)cc1	?	?	?	?	31.6µM*	-29.0%
COc1ccc(-c2c(C#N)c(SCC(=O)Nc3ccc(Br)cc3)nc(C)c2C(=O)Nc2ccccc2)cc1	.	4.3%	10.0%	-1.4%	.	.
COC(=O)[C@@]1(Cc2ccccc2)[C@H]2c3cc(C(=O)N(C)C)n(Cc4ccsc4Br)c3C[C@H]2CN1C(=O)c1ccccc1	-3.1%	.	.	.	.	.
CC(C)c1ccc(OCc2ccc(C(=O)N(C)C)o2)cc1	-0.1%	12.8%	-22.0%	-10.1%	-0.5%	.
CCc1ccc(/C=C/C(=O)c2cc(Br)ccc(=O)c2O)cc1	?	15.8µM*	?	?	?	.
Cc1ccc(C)c(N2CCN(S(=O)(=O)c3ccc4c(c3)C(C)(C)C(=O)N4C)CC2)c1	-12.9%	-2.5%	-17.8%	-2.1%	-8.3%	-4.8%
Cc1cc(N(C)C)cc(C)c1/C=C/c1ccnc2ccccc12	.	.	14.6%	0.4%	.	.
CN1CCC(NC(=O)c2cnn3c2NC(=C2CC2)C=C3C(F)F)CC1	14.1%	.	.	.	.	.
COC(=O)c1ccccc1NC(=O)c1ccc2c(c1)C(=O)N(Cc1ccco1)C2=O	.	.	15.3%	-6.5%	-16.9%	.
N#C/C(=C\c1cccc(O)c1)C(=O)Nc1ccc2c(c1)OCCO2	?	-5.8%	79.4µM*	0.0%	-5.1%	26.3%
CCOc1ccc(C2Nc3ccccc3-c3nnc(SCc4ccccc4)nc3O2)cc1OC (configuration not stated)	.	-0.7%	-4.0%	-18.8%	-15.1%	.
O=C(O)Cn1cc(/C=N/NC(=O)c2cc3cc(Br)ccc3o2)c2ccccc21	?	?	70.8µM*	-24.7%	-22.2%	.
COc1ccc2ncc3c(-c4ccc(C)c(C)c4)nn(CC(=O)NC4CCCCC4)c3c2c1	.	6.5%	?	10.1%	-7.0%	.
CCCN(CCC)S(=O)(=O)c1ccc(NC(=O)COc2ccccc2)cc1	5.3%	?	7.8%	0.0%	-9.9%	.
CCOc1cc(C2C(C#N)=C(N)Oc3n[nH]c(-c4ccccc4)c32)ccc1O (configuration not stated)	-1.8%	36.7%	25.1µM*	-2.0%	1.2%	-3.1%
O=C(Cn1nnc(-c2ccc(Cl)cc2)n1)NCc1ccco1	-8.6%	?	39.8µM*	?	-9.4%	-4.9%[11.4 µM]
COc1ccccc1CNC(=O)C(C)Sc1ccsc1[N+](=O)[O-] (configuration not stated)	0.6%	3.6%	?	-31.3%	39.8µM*	-4.2%
NS(=O)(=O)c1ccc(CCNC(=O)Cn2c(=O)c3cccn3c3ccc(F)cc32)cc1	.	44.7µM*	-8.2%	-13.4%	6.1%	.
Cc1c(O)ccc2c1OC(C)(C)CC2	.	.	53.1%	-8.4%	.	.
SMILES	APEX1 inh	POLB inh	Pol iota inh	Pol kappa inh	Pol eta inh	L3MBTL1 block
O=C1CC(N2CCC(c3nc4ccccc4o3)CC2)C(=O)N1 (configuration not stated)	1.6%	1.0%	7.8%	6.2%	-15.0%	0.6%
Oc1ccc(NCc2ccccc2OCc2ccccc2)cc1	?	4.9%	7.08µM*	-10.8%	?	?
O=C(CSc1nnc2ccc(-c3ccccn3)nn12)Nc1cccc(F)c1	.	.	.	.	0.9%	.
CCOC(=O)c1cnn(-c2ccc(C(=O)Nc3ccc(C(C)=O)cc3)cc2)c1N	.	-2.8%	?	-7.9%[60.1 µM]	-18.0%	.
CN(C)c1ccc(/C=C/c2ccnc3ccccc23)c(F)c1	.	.	16.7%	3.3%	.	.
Nn1cnnc1N/N=C/c1ccc(Cl)c([N+](=O)[O-])c1	-9.3%	?	3.16µM*	-6.5%	-10.3%	-18.2%
COCCNC(=O)c1ccc(-c2nc(CS(=O)(=O)c3ccccc3)c(C)o2)cc1	.	17.2%	-13.0%	-0.2%	4.7%	.
COc1ccc(NC(=O)c2c(N)c(C(=O)c3ccc(C)cc3)n3ccccc23)cc1OC	.	2.6%	-0.4%	-2.7%	.	.
COc1cccc(NC(=O)c2cc(-c3ccc(C)o3)nc3ccccc23)c1	?	?	?	?	79.4µM*	.
CCN(Cc1ccccc1)C(=O)CCS(=O)(=O)c1cc(Br)cc2c1N(C(=O)C1CC1)CC2	.	12.7%	?	3.4%	11.5%	.
Cc1cc(/C=N/NC(=O)c2ccncc2)c(C)n1-c1ccccc1	-5.0%	9.0%	11.0%	-17.8%	-4.9%	-4.5%
Cc1c(C(=O)O)sc2nc(/C=C/c3cccc(O)c3)[nH]c(=O)c12	?	-1.8%	?	-13.3%	35.5µM*	.
Cc1cc2oc3ccc(NCCCn4ccnc4)cc3c(=O)c2cc1C	.	.	22.4µM*	-41.2%	56.2µM*	.
O=C(N/N=C/c1ccc(OC(=O)c2cccs2)cc1)c1ccc(F)cc1	0.8%	17.8µM*	9.1%	-17.3%	?	4.5%
CCOc1ccc(C2=CC(c3cccc(Br)c3)n3c(nc4ccccc43)N2)cc1Cl (configuration not stated)	.	4.2%	12.8%	-21.7%[60.1 µM]	-16.9%	.

Source: PubChem BioAssay
